# Data as given in PubChem BioAssay (Tox21).
# Results filed as inconclusive are left out. Unmarked numbers belong to inactive results. Calls of active or inactive are those of the source. The rule behind the calls is not given here.
# Test: qHTS assay to identify small molecule antagonists of the estrogen related receptor signaling pathway with the pleiotropic PPARgamma coactivator (PGC) from Tox21 10K library (AID 1224841); note: actives are mostly falling curves and most rising ones were filed inactive; nearly all actives have a fitted effect of over 50% in size
# Details: PGC/ERR reporter cell line, ONE-Glo luciferase, 18 h; series mostly up to 92.4 µM; activity, negative = inhibition: at the top concentration
# From the text: U.S. Tox21 Program National Center for Advancing Translational Sciences [NCATS] NIH Chemical Genomics Center [NCGC] U.S. Environmental Protection Agency [EPA] National Institutes of Environmental Health Sciences [NIEHS] National Toxicology Program [NTP] U.S. Food and Drug Administration [FDA] Tox21 Assay Overview: Estrogen related receptors (ERRs), the first orphan nuclear receptors discovered, play an important role in the control of cellular energy metabolism. ERRs are required for high-energy production in response to the environmental challenges. The pleiotropic PPARgamma coactivator (PGC) is a major partner of ERR and a key regulator in energy homeostasis. Together they have been implicated in the etiology of metabolic disorders such as Type 2 diabetes and metabolic syndrome. ERR-alpha was also identified as an adverse marker for breast cancer progression; ERR-alpha-positive tumors have a poor prognosis. To screen and to identify environmental compounds that perturb the ERR and PGC/ERR signaling pathways could provide valuable information for potential therapeutic or preventive measures in the treatment of metabolic disease. For identifying PGC/ERR antagonists, PGC/ERR cell line (provided by NTP) has been used to screen Tox21 10K library.
# Tox21 Assay Protocol Summary: The PGC/ERR cells were dispensed at 2,000 cells/5 ul/well in 1536-well white plates using a Multidrop dispenser. After the assay plates were incubated at a 37 C/5% CO2 incubator for 6 hours, 23 nL of compounds dissolved in DMSO, positive and negative controls or DMSO only was transferred to the assay plate by a pin tool. The plates were incubated at 37 C for 18 hours. 4 ul/well of One-Glo reagent was added into the assay plates using a Flying Reagent Dispenser. After 30-minute incubation at room temperature, the luminescence intensity in the plates was measured using a ViewLux plate reader.
# % is set by controls: 0 for no effect and ±100 for the full control effect; potency is the fitted concentration of half-maximal effect.
SMILES,"activity, negative = inhibition",Potency
OCCc1ccncc1,-6.75%,
CC(O)CN (stereo not given),-1.71%,
Cc1c(-c2cccnc2)c2ccccc2n1CCCCC(=O)O,-6.13%,
CC1(COc2ccc(CC3SC(=O)NC3=O)cc2)CCCCC1 (stereo not given),52.4% [at 42.5 µM],
C=C(C)C(=O)OCCCCCCCCCCOC(=O)C(=C)C,5.81%,
CC(CC(C#N)(c1ccccc1)C(C)C)N(C)C (stereo not given),-10.7% [at 42.5 µM],
CC(COc1ccccc1)NC(C)C(O)c1ccc(O)cc1 (stereo not given),11.2% [at 42.5 µM],
O=C1c2ccccc2C(=O)C1c1ccc2cc(S(=O)(=O)O)cc(S(=O)(=O)O)c2n1,32.8%,
CC1=CC(=C(c2ccc(N)cc2)c2ccc(N)cc2)C=CC1=N,,2.76 µM (active)
Nc1cccc2c(=O)[nH][nH]c(=O)c12,,61.4 µM (active)
CCC(C)C1N=C(C)C(C)S1 (stereo not given),-1.41%,
CCC(=O)O[C@]1(C(=O)COC)[C@@H](C)C[C@H]2[C@@H]3CCC4=CC(=O)C=C[C@]4(C)C3(F)[C@@H](O)C[C@@]21C (stereo not given in full),-1.26% [at 42.5 µM],
CCCCCO,4.34%,
CCN(CCCCOC(=O)c1ccc(OC)c(OC)c1)C(C)Cc1ccc(OC)cc1 (stereo not given),-20.1% [at 42.5 µM],
COc1ccc(C(=O)c2ccc(C)cc2)c(O)c1,50.2%,
NCCOCCOCCN,7.8%,
CCCN(C1CCN(C(=O)C2CCNCC2)CC1)[C@@H]1CCc2ccc(OC)cc2C1,-23.4%,
O=Cc1ccc([N+](=O)[O-])cc1,379%,
CCCCCCOC(=O)c1ccccc1,8.62%,
C/C(=C(\CCO)SS/C(CCO)=C(\C)N(C=O)Cc1cnc(C)nc1N)N(C=O)Cc1cnc(C)nc1N,1.82% [at 42.5 µM],

SMILES,"activity, negative = inhibition",Potency
O=C(O)c1cc(C(=O)O)c(C(=O)O)cc1C(=O)O,-6.06%,
Oc1ccc(CCNCCCCCCNCCc2ccccc2)cc1O,12.8% [at 42.5 µM],
Cc1cc(N)n(-c2ccccc2)n1,11.1%,
CCCCOc1ccc(N)cc1,22.9%,
O=C(c1ccco1)N1CCNCC1,-0.372% [at 42.5 µM],
Clc1cc(Cl)c2c(c1)N=C1CCCCCN1C2,12.9% [at 42.5 µM],
CCOc1cc(OCC)c(C(C)=O)cc1OCC,-25.2%,
CCC[Si](OC)(OC)OC,-17.5%,
Nc1ccc(C(=O)Oc2ccccc2)c(O)c1,197% [at 42.5 µM],
COC(=O)C(C)(C)C,-0.329%,
COC(=O)/C=C/C(C)=C\C=C\C(C)=C\C=C\C=C(C)\C=C\C=C(C)\C=C\C(=O)O,2.18%,
CC(=O)Nc1cccc(N)c1,0.869%,
CC(C)Oc1ccccc1O,2.01%,
CCC(=O)O[C@@H]1C[C@H]2CC[C@]1(C)C2(C)C,4.9%,
CCOc1ccc(NC(C)=O)cc1N,11.2%,
CCCCCC1CCC(=O)O1 (stereo not given),2.74%,
O=C(Nc1ccccc1)c1cc([N+](=O)[O-])ccc1Cl,,15.4 µM (active)
O=C(O)c1cccnc1Nc1cccc(C(F)(F)F)c1,2.18% [at 42.5 µM],
Nc1ccc(-c2ccc(F)cc2)cc1,73.2%,
CCCCCCCCCCCCSCCOCCO,-11.6% [at 42.5 µM],
